This note sets out measurements from PubChem BioAssay (Tox21).

Structures are written as SMILES. Unmarked numbers belong to inactive results. Inconclusive results are not listed. Active and inactive are the calls of the source. Unless noted, calls come from the whole dose curve; as a rule, active = well fitted curve in the direction sought with a large enough effect in the repeat runs; inconclusive = weak or mixed curves; inactive = no such curve, though single readings can be large; an effect the other way counts as inactive or inconclusive.

Assay [1] is described as follows: qHTS assay to identify small molecule agonists of the hypoxia (HIF-1) signaling pathway - cell viability counter screen (AID 1224844; calls by dose curve; note: nearly all actives have a fitted effect of over 50% in size). In a few lines: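 CellTiter-Glo luminescence read-out, 30 min RT, taken in the same wells as the beta-lactamase HRE reporter assay; HRE-bla ME-180 cells, 0.5% dialyzed FBS, 17 hr compound treatment at 37C, 5% CO2.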
Assay [2] is described as follows: qHTS assay to identify small molecule agonists of H2AX (AID 1224845; active = well fitted activation curve with a large enough effect in the signal ratio in the repeat runs, not every such curve was filed as active; the % refers to the signal ratio). An outline of the steps: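 Wild-type CHO-K1 cells plated overnight, then exposed 3 hr at 37C to compounds at 15 concentrations (0.76% DMSO). Lysed, then HTRF anti-pH2AX(S139)-cryptate/anti-H2AX-d2 detection after 24 hr at room temperature; emissions 665 and 620 nm.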
A short description of assay [3]: qHTS assay to identify small molecule agonists of the hypoxia (HIF-1) signaling pathway (AID 1224846; active = well fitted activation curve with a large enough effect in the signal ratio in the repeat runs, not every such curve was filed as active; the % refers to the signal ratio). In a few lines:
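Beta-lactamase FRET read-out (CCF4-AM substrate) from ME-180 cells carrying an HRE-driven bla reporter, after 17 hrs compound exposure at 37C/5% CO2. Cells were seeded at 2,000 per well in 0.5% dialyzed FBS medium and preincubated 5 hrs.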
Background: Quantitative high-throughput screening tests each substance at several concentrations.

Assay [4] in a line: qHTS RealTime-Glo MT Cell Viability Assay in HepG2 cells - 24 hour (AID 1224867). Note: nearly all actives have a fitted effect of over 50% in size. An outline of the steps:
(§1)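 HepG2 cells (600/well) were dispensed with RealTime-Glo reagents, incubated 5 h at 37 °C, then treated with compounds in DMSO for up to 40 h. Nonlytic NanoLuc luminescence reflecting viable cells was read at each stated time point.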

Assay [5] can be described thus: qHTS RealTime-Glo MT Cell Viability Assay in HEK293 cells - 32 hour (AID 1224868). Note: nearly all actives have a fitted effect of over 50% in size. Note: potency is the fitted concentration of half-maximal effect. In a few lines:
(§2)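 HEK293 cells seeded with NanoLuc/prosubstrate reagent, rested 5 h at 37 C, then dosed and kept at 37 C up to 40 h. Nonlytic real-time luminescence from viable cells read at 0, 8, 16, 24, 32 and 40 h.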

A short description of assay [6]: A CellTox Green Cytotoxicity Assay to monitor cytotoxicity in HEK293 cells - 0 hour (AID 1224869). Note: nearly all actives have a fitted effect of over 50% in size. In a few lines: (§3)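 Read-out: fluorescence of a cell-impermeant cyanine dye staining DNA of dead cells, proportional to cytotoxicity. HEK293, 600 cells/well with reagent, compound (23 nL DMSO) added after 5 h; reads at 0, 8, 16, 24, 32, 40 h.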
Assay [7] in a line: qHTS RealTime-Glo MT Cell Viability Assay in HepG2 cells - 40 hour (AID 1224870). Note: nearly all actives have a fitted effect of over 50% in size. An outline of the steps:
(§4)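 HepG2 cells mixed with RealTime-Glo MT reagents (NanoLuc plus cell-permeant prosubstrate) were seeded at 600 cells/well, incubated 5 h at 37 C/5% CO2, then pinned with compounds in DMSO; nonlytic luminescence tracked viability during 40 h treatment.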

Assay [8] in a line: qHTS RealTime-Glo MT Cell Viability Assay in HepG2 cells - 8 hour (AID 1224873). Note: nearly all actives have a fitted effect of over 55% in size. In a few lines: as §4
Assay [9] in a line: qHTS RealTime-Glo MT Cell Viability Assay in HEK293 cells - 40 hour (AID 1224874). Note: nearly all actives have a fitted effect of over 50% in size. Note: potency is the fitted concentration of half-maximal effect. Particulars: RealTime-Glo luminescence; max response: active compounds read low. In a few lines:
(§5)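 Luminescence readout at each listed time point; HEK293, 600 cells/well, RealTime-Glo MT reagent added with cells; compounds pinned (23 nL in DMSO) after 5 h at 37 C; continuous culture at 37 C.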

Assay [10] in a line: qHTS RealTime-Glo MT Cell Viability Assay in HepG2 cells - 32 hour (AID 1224877). Note: nearly all actives have a fitted effect of over 55% in size. In a few lines: as §1
Assay [11] can be described thus: A CellTox Green Cytotoxicity Assay to monitor cytotoxicity in HepG2 cells - 40 hour (AID 1224879). Note: nearly all actives have a fitted effect of over 40% in size. Note: potency is the fitted concentration of half-maximal effect. An outline of the steps:
(§6)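 HepG2, 600 cells/well premixed w/ CellTox Green; 5 h settle, 37 C/5% CO2; pintool cpd add (DMSO); 37 C, 40 h; fluorescence read at 0, 8, 16, 24, 32, 40 h.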

Assay [12] is described as follows: qHTS RealTime-Glo MT Cell Viability Assay in HEK293 cells - 0 hour (AID 1224880). Note: top concentration of the series differs between compounds; nearly all actives have a fitted effect of over 45% in size. In a few lines: as §5
A short description of assay [13]: qHTS assay to identify small molecule agonists of H2AX - cell viability counter screen (AID 1224847; calls by dose curve; note: top concentration of the series differs between compounds; nearly all actives have a fitted effect of over 30% in size). In a few lines: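 After overnight plating of 1000 CHO-K1 cells per well, a 15-concentration compound series was applied for 3 hr at 37C. Luminescence from CellTiter-Glo, read following 30 min at room temperature, reflected cell viability.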
Assay [14] can be described thus: A CellTox Green Cytotoxicity Assay to monitor cytotoxicity in HEK293 cells - 40 hour (AID 1224871). Note: nearly all actives have a fitted effect of over 45% in size. In a few lines: as §3
Assay [15] is described as follows: A CellTox Green Cytotoxicity Assay to monitor cytotoxicity in HEK293 cells - 24 hour (AID 1224875). Note: nearly all actives have a fitted effect of over 45% in size. In a few lines: as §3
Assay [16] can be described thus: A CellTox Green Cytotoxicity Assay to monitor cytotoxicity in HepG2 cells - 16 hour (AID 1224876). Note: nearly all actives have a fitted effect of over 45% in size. In a few lines:
as §6

Assay [17] in a line: A CellTox Green Cytotoxicity Assay to monitor cytotoxicity in HepG2 cells - 24 hour (AID 1224878). Note: nearly all actives have a fitted effect of over 45% in size. An outline of the steps:
as §6

A short description of assay [18]: qHTS RealTime-Glo MT Cell Viability Assay in HEK293 cells - 16 hour (AID 1224872). In a few lines:
as §2

Assay [19] can be described thus: qHTS assay to identify small molecule agonists of the estrogen related receptor (ERR) signaling pathway from Tox21 library (AID 1224849; calls by dose curve; note: nearly all actives have a fitted effect of over 15% in size). The following applies: ERR reporter cell line, ONE-Glo luciferase, 18 h; at 92.4 µM (top of the series) unless noted. In a few lines: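 Luminescence readout (ONE-Glo, 30 min RT) after 18 h compound exposure at 37 C of NTP-supplied ERR reporter cells; cells were plated 6 h before compound addition by pin tool.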
% is set by controls: 0 for no effect and ±100 for the full control effect.

Take `CC1=C2C[C@H]3[C@@H](CC=C4C[C@@H](O)CC[C@@]43C)[C@@H]2CC[C@]12O[C@@H]1C[C@H](C)CN[C@H]1[C@H]2C`: the Potency entry in assay [1], in assay [2], in assay [3], in assay [4], in assay [6] and in assay [7] was “inactive” each time. For the same molecule, the Potency result in [8], in assay [10] and in assay [12] was “inactive” each time. Besides, the Potency in assay [5] was 16.9 µM (active); in assay [9], 16.9 µM (active); in [11], 26.8 µM (active).
`O=C(NC(=O)c1ccccc1Cl)Nc1ccc(OC(F)(F)F)cc1`: the Potency entry in assay [1], in assay [2], in [3], in assay [13], in assay [4] and in assay [6] was “inactive” throughout. The Potency result in [7], in assay [14], in assay [8], in [15], in assay [16] and in assay [10] was “inactive” in each case. Moreover, the Potency entry in assay [17], in assay [11] and in [12] was “inactive” each time.
With `C#CCO`, the Potency entry in [1], in assay [2], in assay [3], in [13], in [4] and in assay [5] was “inactive” each time. Also, the Potency entry in assay [6], in [7], in assay [14], in assay [18], in assay [8] and in assay [15] was “inactive” each time. Besides, the Potency entry in assay [10], in [17], in assay [11] and in assay [12] was “inactive” each time. In addition, in assay [9], the max response was 3.5%.
With `CC(=O)O.CC(=O)O.CC(=O)O.CC(=O)O.CC(=O)O.CC(=O)O.CC(=O)O.O.O.[Cr].[Cr].[Cr]`, the Potency result in [1], in assay [2], in assay [3], in assay [13], in assay [4] and in assay [5] was “inactive” in each case. The Potency result in assay [6], in assay [7], in assay [14], in assay [18], in assay [8] and in assay [15] was “inactive” throughout. Moreover, the Potency entry in [16], in assay [10], in assay [17], in [11] and in assay [12] was “inactive” in each case. In addition, the max response in [9] is 2.64%.
On to `CNC(=O)Oc1cc(C)cc(C(C)C)c1`, for which the Potency entry in assay [1], in [2], in [3], in assay [4], in assay [5] and in assay [6] was “inactive” each time. Besides, the Potency entry in assay [7], in assay [14], in [18], in assay [8], in [15] and in assay [16] was “inactive” in each case. Besides, the Potency entry in [10], in [17], in assay [11] and in assay [12] was “inactive” throughout. Moreover, the activity change, positive = activation in assay [19] was 10.3%. For the same molecule, the max response in [9] is 5.9%.
Regarding `S=C=Nc1ccccc1`, the Potency result in assay [1], in assay [2], in [3], in assay [13], in assay [4] and in assay [5] was “inactive” in each case. In addition, the Potency entry in assay [6], in assay [7], in [14], in [18], in [8] and in assay [15] was “inactive” throughout. Also, the Potency entry in assay [10], in assay [17], in assay [11] and in assay [12] was “inactive” throughout. In addition, the max response in [9] was -7.14%.
Regarding `CSC1=N[C@@](C)(c2ccccc2)C(=O)N1Nc1ccccc1`, the Potency entry in [1], in assay [2], in assay [3], in assay [4], in assay [5] and in [6] was “inactive” in each case. In addition, the Potency entry in assay [7], in [14], in assay [18], in assay [8], in [15] and in [16] was “inactive” each time. The Potency result in [10], in [17] and in assay [11] was “inactive” throughout.
